From PubChem
The list is not random: actives were taken first. Their share in the collection is about 9.2%.
ELG1 DNA repair = qHTS screen for small molecules that inhibit ELG1-dependent DNA repair in human embryonic kidney (HEK293T) cells expressing luciferase-tagged ELG1. HEK293T ELG1-luciferase reporter, luminescence, 16 h; DNA damage induced by 5-fluorouridine. Potency, µM (doses to about 46.1 µM), without a hit: at the highest dose activity change, negative = inhibition, usual class: inhibitors. 330,000 tested, 2.3% active; note: % is set by controls: 0 for no effect and ±100 for the full control effect; nearly all actives have a fitted effect of over 55% in size
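5-Fluorouridine DNA damage + compound/DMSO, 2,000 cells/well, 16 h, 37 °C/5% CO2. ONE-Glo, 30 min RT, luminescence. Readout = decrease in reporter signal.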
ELG1 genotox = qHTS screen for small molecules that induce genotoxicity in human embryonic kidney (HEK293T) cells expressing luciferase-tagged ELG1 | HEK293T ELG1-luciferase reporter, luminescence, 16 h | Potency, µM (highest dose often 46 µM), for the others: top-dose activity change, positive = activation, usual class: activators | 330,000 tested, 1.3% active | AID 504466, 2011; note: % of control where 0% means no effect; nearly all actives have a fitted effect of over 60% in size
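Reporter readout depends on ELG1 protein level, which increases with genetic stress. After 16 hr compound exposure at 37 °C, luciferase activity was quantified using ONE-Glo.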
FLuc counter = qHTS profiling assay for firefly luciferase inhibitor/activator using purifed enzyme and Km concentrations of substrates (counterscreen for miR-21 project); Luciferin 4-monooxygenase (Photinus pyralis), P08659; purified FLuc, Km substrates, luminescence inhibition; Potency, µM (titrated, usually from 57.5 µM), for the others: at the top dose activity change, negative = inhibition, hits mostly inhibitors; 360,000 tested, 6.9% active; AID 588342, 2011;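 note: plate controls were vehicle for no effect and reference inhibitor for full effect; nearly all actives have a fitted effect of over 55% in size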
Target sequence (P08659 whole entry, looked up): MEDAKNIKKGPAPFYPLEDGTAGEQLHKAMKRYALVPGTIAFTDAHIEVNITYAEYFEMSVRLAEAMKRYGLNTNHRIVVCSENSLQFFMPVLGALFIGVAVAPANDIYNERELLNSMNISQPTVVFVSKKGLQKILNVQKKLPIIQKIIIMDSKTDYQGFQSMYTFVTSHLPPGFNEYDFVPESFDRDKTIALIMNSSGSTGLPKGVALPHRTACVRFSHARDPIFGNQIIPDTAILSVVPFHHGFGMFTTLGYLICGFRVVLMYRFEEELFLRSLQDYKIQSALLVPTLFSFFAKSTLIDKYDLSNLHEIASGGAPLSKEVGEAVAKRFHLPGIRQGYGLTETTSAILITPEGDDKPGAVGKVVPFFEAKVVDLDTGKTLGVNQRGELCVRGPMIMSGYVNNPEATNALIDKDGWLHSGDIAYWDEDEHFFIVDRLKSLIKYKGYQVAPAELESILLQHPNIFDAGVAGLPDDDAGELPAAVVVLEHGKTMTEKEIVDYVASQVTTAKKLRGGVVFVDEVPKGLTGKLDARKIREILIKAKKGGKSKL
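Biochemical qHTS of compounds, final roughly 60 µM downward over six points, against 10 nM purified firefly luciferase using Km concentrations of substrates (10 uM D-luciferin, 10 uM ATP) in Tris acetate pH 7.5 buffer; luminescence output.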
Rab9 promoter act = qHTS Assay for Rab9 Promoter Activators | AID 485297, 2010 | 320,000 tested, 2.8% active | Huh7 Rab9 promoter-luciferase reporter, luminescence, 24 h | Potency, µM (highest dose often 9.22 µM), for inactives: at the highest dose activation, negative = inhibition, actives largely listed as activators; note: % of control where 0% means no effect; nearly all actives have a fitted effect of over 60% in size
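Steps: seed 1500 Huh7 Rab9-luc cells per well, rest 2 h at 37 °C; add compound in DMSO; incubate 24 h; add luciferase reagent, 10 min ambient; read luminescence.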
SMN2 splice enh = qHTS Assay for Enhancers of SMN2 Splice Variant Expression; 210,000 tested, 2.8% active; HEK293 SMN2-luciferase splicing reporter, luminescence, 30-36 h; Potency, µM (top dose mostly 46.1 µM), for the others: top-dose activity change, positive = activation, hits mostly activators; note: % of control where 0% means no effect; nearly all actives have a fitted effect of over 55% in size
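HEK293 cells carry an SMN2 […]–luciferase reporter in which exon 7 inclusion puts luciferase in frame. Cells were plated 10-12 h before compound addition, then incubated 30-36 h at 37C. ONE-Glo luminescence was read; sodium butyrate at 4.5 mM final served as control.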
NPC1 prom act = qHTS Assay for NPC1 Promoter Activators. Huh7 NPC1 promoter luciferase reporter, 24 h. Potency, µM (series often up to 9.22 µM), without a hit: top-dose activation, most hits filed as activators. 320,000 tested, 2.4% active; note: % of control where 0% means no effect; nearly all actives have a fitted effect of over 60% in size
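Luminescence read-out of NPC1 promoter-driven luciferase in stably transfected Huh7 cells; compounds delivered in DMSO and left 24 h at 37C, 5% CO2, qHTS titration format.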
An asterisk follows results filed as active; u = inconclusive; x = no result given; [ ] = dose if it differs, or a comment. Calls come from the whole dose curve; as a rule, active = well fitted curve in the direction sought with a large enough effect; inconclusive = small, poorly fitted or top-dose-only effect, or another doubt; inactive = no such curve, though single readings can be large; an effect the other way counts as inactive or inconclusive. Potency is the fitted concentration of half-maximal effect.

SMILES	ELG1 DNA repair	ELG1 genotox	FLuc counter	Rab9 promoter act	SMN2 splice enh	NPC1 prom act
CC(C)(C)C1CCc2c(sc(NC(=O)C3CCCO3)c2C(N)=O)C1 (stereo unspecified)	12%	1%	21µM*	-3%	-16%	-5%
COc1ccccc1N(C(=O)CCl)c1cn(C(C)=O)c2ccccc12	12µM*	-18%	-2%	-52%	x	-44%
COc1cccc2[nH]c(C(=O)NC(C)c3ccccc3)cc12 (stereo unspecified)	-18%	-4%	-18%	-9%	x	-4%
O=C1CSCC(=O)N1Cc1ccc(Cl)c(Cl)c1	23%	1%	0%	-2%[1.84 µM]	x	-4%
C/C(=C\C1CCCCC1)C(NC(=O)c1cccnc1)c1ccc(-c2ccccc2)cc1 (stereo unspecified)	x	x	x	x	-27%	x
CCCCN1C(=O)/C(=C/C=C2\SCCN2C)SC1=S	u	25%	13µM*	3.2µM*	16µM*	u
CC(=O)Nc1ccc(-c2csc(Nc3ccccn3)n2)cc1	u	u	u	0.45µM*	x	0.5µM*
COc1ccc(-c2nc3c4cnn(-c5ccccc5F)c4ncn3n2)cc1	x	x	u	x	16%	x
Cc1ccc(OCc2cc(C(=O)N3CCCCCCC3)no2)cc1C	u	22%	u	u	x	u
O=C(NC(=S)N1CCN(C/C=C/c2ccccc2)CC1)c1ccc(F)cc1	10µM*	-11%	-1%	-4%	x	-1%
COc1ccc(-n2nc(C(=O)NCC(=O)Nc3ccccn3)c3ccccc3c2=O)cc1Cl	u	13%	0%	-2%	-11%	-8%
O=C(Nc1cccc(C(F)(F)F)c1)Nc1cccs1	x	x	12µM*	x	5%	x
Fc1ccc(Nc2nc(SCc3ccccc3F)nc3ccccc23)cc1	x	x	-1%	x	x	x
O=C1CCC(=O)N1c1ccc(-c2nc3sc4c(c3c(=O)o2)CCC4)cc1	0%	-1%	21µM*	2%	x	-3%
O=C(CSc1nc2ccccc2[nH]1)c1ccco1	u	u	17µM*	4µM*	u	u
COc1ccc(-n2nc(C(=O)NCC(=O)N3CCOCC3)c3ccccc3c2=O)cc1Cl	-9%	0%	11µM*	0%	x	-4%
Cc1cn(-c2cccnc2)c(C)c1CNC[C@H]1O[C@@H](n2cnc3c(N)ncnc32)[C@H](O)[C@@H]1O	18%	7%	x	x	x	x
O=C(CCl)N(C/C=C/c1ccccc1)c1ccc2c(c1)OCCO2	u	11%	24µM*	-45%	-16%	-38%
Clc1nnc(N/N=C/c2ccccc2)c2ccccc12	u	7.1µM*	2.7µM*	u	18µM*	21%
CCN(CC(=O)Nc1cc(Cl)ccc1C)C(=O)CCc1nc2ccccc2c(=O)[nH]1	4%	1%	2%	-2%	x	0%
Nn1c(SCC(=O)NC(=O)Nc2ccc3c(c2)OCCO3)nnc1C1CC1	u	14%	19µM*	u	u	21%
O=C(Nc1ccc(C(=O)N2CCOCC2)cc1)c1cccc([N+](=O)[O-])c1	-16%	-3%	3%	-6%	x	-12%
CC(=O)OC1CC(OC(C)=O)[C@]2(C)C(CC(=O)[C@]3(C)C2CC[C@@]2(C)C(C(=O)O)OC(=O)C4OC423)C1(C)C (stereo partly specified)	x	x	x	x	-2%	x
N#C/C(=C\Nc1ccc2c(c1)OCCO2)c1nc2ccccc2[nH]1	u	-2%	15µM*	u	-29%	u
CSc1sccc1/C=C(/C#N)C(=O)c1ccco1	u	8%	15µM*	12%	x	19%
SMILES	ELG1 DNA repair	ELG1 genotox	FLuc counter	Rab9 promoter act	SMN2 splice enh	NPC1 prom act
O=C(c1cc(-c2cccs2)nc2ccccc12)N1CCN(c2ccccc2O)CC1	u	-10%	21µM*	18%	-66%	5%
CC1CCc2sc(NC(=S)NC(=O)c3ccccc3)c(C#N)c2C1 (stereo unspecified)	u	10%	12µM*	u	u	u
O=C(c1ccccc1)c1coc2c1C(=O)c1ccccc1C2=O	u	11%	27µM*	-3%	-6%	-2%
NC(=O)c1cccnc1Nc1ccccc1Cl	u	14%	u	1%	-19%	3%
CC1CCN(C(=O)CSc2nc(-c3ccc(C(C)C)cc3)no2)CC1	x	x	3.4µM*	x	x	x
CN(C)c1ccc(-c2noc(-c3ccccc3O)n2)cc1	u	u	0.27µM*	u	32%	0.71µM*
Cc1ccc(-c2nc3cccnc3s2)cc1NS(=O)(=O)c1cccs1	19%	10%	27µM*	15%	x	10%
O=C(NCCc1ccccc1)c1cc(=O)c2ccccc2o1	3%	2%	-7%	15%	4%	0%
O=C(Nc1ccc2[nH]ccc2c1)c1ccccc1	u	u	3.4µM*	1.4µM*	x	0.56µM*
Cc1ccc(NC(=O)CSc2nc(C)cc(C)c2C(=O)Nc2cccc(C)c2)cc1	x	x	1%	x	x	x
CCCN(CCC)CCc1cccc2c1CC(=O)N2	x	x	x	12%[46.1 µM]	15%	2%[46.1 µM]
O=C(Nc1nc(=S)ss1)c1ccc(Cl)cc1Cl	u	1%	15µM*	u	u	u
CCc1ccc(S(=O)(=O)c2cnc3ccc(OC)cc3c2N2CCCC(C)C2)cc1 (stereo unspecified)	x	x	-9%	x	-21%	x
COc1ccc(C(=O)COC(=O)/C=C/c2ccccc2[N+](=O)[O-])cc1	21%	0%	x	x	x	x
Nc1nc(Nc2cccc(Cl)c2)sc1C(=O)c1ccc(F)cc1	x	x	-10%	x	x	x
Cc1cccc(C(=O)Nc2cccc(C(=O)Nc3cc(C)ccn3)c2)c1	-24%	-6%	27µM*	20%	x	10%
